Consider 68 compounds from ChEMBL document CHEMBL4513216, “Probing the Open Global Health Chemical Diversity Library for Multistage-Active Starting Points for Next-Generation Antimalarials” (ACS Infect Dis, 2020).

Out of some 68,000 compounds screened, about 2,700 (4%) showed an effect of 50% or more. The full list was thinned out, with strong results kept by preference.

The test system of the assay is Plasmodium berghei. As to the kind of experiment: Screen against P. berghei liver stage (PbLuc), transformed with Luciferase, at 2uM. The assay is classed as functional, HepG2. Conditions: tested at 2 uM.
As to `CC(C)CN1CCC2(COCc3cnc(-c4ccccc4)nc32)C1` (stereo not drawn), the INHIBITION amounted to 5.22%.
In the case of `c1ncn(CC2CCCN(Cc3noc(C4CC4)n3)C2)n1` (stereo not drawn), the INHIBITION was 29.54%.
The figure for `CN1CCN(Cc2cn3c(n2)CN(CC2CC2)CC3)CC1` is 70.17%; for `Cc1csc(CN(CC2CCCO2)C(=O)c2cccnc2C)n1` (stereo not drawn) it is -5.92%; for `CCc1ccc(C(=O)N2CCCC2c2nnc3n2CCCCC3)o1` (stereo not drawn) it is 17.33%.
In the case of `O[C@@H]1C[C@@H](c2nc(-c3ccccc3)no2)N(C2CCOCC2)C1`, the INHIBITION was 16.47%.
`Brc1ccc(NCCCOC2CCOCC2)nc1`: the INHIBITION is reported as -11.28%.
Regarding `COc1cccc(OCC2CCCN(C(=O)Cc3cccc(O)c3)C2)c1` (stereo not drawn), the INHIBITION is 79.21%.
On to `CCc1nc(CN2CCCN(c3ncnc4ccsc34)CC2)no1`, for which the INHIBITION worked out at 80%.
For `CC(C)c1cc(C(=O)N2C[C@@H]3CC[C@H]2CN(Cc2cscn2)C3)no1` the value was 22.89%; for `NC(=O)CN1CC2(CCC1=O)CCN(Cc1cc(F)ccc1Cl)CC2`, 23.7%.
The figure for `CCOCc1cc(CNC2CCCc3c2cnn3CC)ccc1OC` (stereo not drawn) is 57.81%; for `CS(=O)(=O)CCc1ncnn1-c1ccc(F)c(Cl)c1` it is 19.38%; for `CCN(CC)C(CNCc1ccc(C)o1)c1ccco1` (stereo not drawn) it is 15.89%.
Take `CC(NCc1cnn(C)c1)c1ccc(OCc2nccn2C)cc1` (stereo not drawn): the INHIBITION is recorded as 37.18%.
The figure for `CCc1cnc(C)nc1N(C)CCCc1cnn(C)c1` is -32.88%.
With `Cc1nc2c(c(N(C)CC3Cc4ccccc4CN3C)n1)CCNCC2` (stereo not drawn), the INHIBITION came to 57.75%.
For `CC(C)OCc1ncn2c1CN(Cc1cccs1)CCC2` the value was 16.22%; for `CCCN1C[C@@H]2CC[C@H]1CN(Cc1ccc(-n3cccn3)cc1)C2`, 47.25%.
For `CCOc1ncccc1CNC(=O)c1cc(C)on1` the value was 22.75%; for `Cc1cc(-c2nc(-c3cccc(CN4CCOCC4)c3)no2)no1`, 53.19%; for `CCc1cc(=O)[nH]c(SCc2ccccn2)n1`, 8.41%.
For `COc1cccc(CN2CCCCCC2c2cccs2)c1O` (stereo not drawn) the value was 4.47%; for `Cc1ncnc2c1CCN(C(=O)c1ccncc1F)CC2`, 6.81%; for `Cc1ccc(S(=O)(=O)N2CCCCC(N3CCN(C)CC3)C2)cc1F` (stereo not drawn), 50.3%.
Consider `CCC(C)N1C(=O)c2ccc(C(=O)NCCc3c[nH]cn3)cc2C1=O` (stereo not drawn), for which the INHIBITION was 35.09%.
The figure for `CCCN1C[C@@H]2CC[C@H]1CN(Cc1cccc(O)c1)C2` is -1.63%.
For `O=C([C@H]1CN(Cc2ccccc2F)C[C@H]2OCC[C@@H]12)N1CCCO1` the value was 13.61%; for `CC(C)[C@@H]1CN(CC(=O)NCc2ccco2)C[C@H]1NS(=O)(=O)N(C)C`, -30.53%.
`Cc1ccc(NC2CCN(C(=O)COCC3CC3)CC2)nn1`: the INHIBITION is 15.28%.
Turning to `CC(=O)NCCC1CCCCN1S(=O)(=O)c1cccc(C#N)c1` (stereo not drawn), the INHIBITION was -7.53%.
Regarding `NC(=O)CCn1ccc(NC(=O)c2ccc(OCC3CC3)cc2)n1`, the INHIBITION was -52.01%.
For `Cc1n[nH]c(=O)c2c(NC(=O)CN3CCC(O)CC3)oc(C)c12` the value was 5.72%.
Consider `Cc1nc(C(=O)N2CC[C@@]3(C[C@H](NS(C)(=O)=O)CCO3)C2)cs1`, for which the INHIBITION was 60.79%.
Regarding `Cc1ccsc1C(=O)NC1CCS(=O)(=O)c2ccccc21` (stereo not drawn), the INHIBITION was found to be -15.77%.
As for `N[C@H]1CN(C(=O)Cc2ccc(Cl)c(Cl)c2)C[C@@H]1C1CC1`, the INHIBITION is 4.72%.
As to `Cc1ccccc1CN1CCCC1c1cccc(Nc2nccs2)n1` (stereo not drawn), the INHIBITION was 15.61%.
For `Cn1cnnc1C1CCN(C(=O)CCCOc2ccccc2)CC1`, the INHIBITION was 23.31%.
For `NC(=O)CN1CCCC(CCCc2ccccn2)(C(N)=O)C1` (stereo not drawn) the value was 12.8%.
The figure for `CC(C)c1nnc2n1CCN(Cc1nc3c(F)cccc3[nH]1)C2` is 45.4%; for `O=C(O)[C@]12CCCN(Cc3ccsc3)C[C@H]1CN(c1ccccn1)C2` it is 27.73%.
For `CN(C)CC1(O)CCCN(c2nc(-c3ccccc3)no2)CC1` (stereo not drawn) the value was 76.6%; for `O=C(CN1CCOC(CNc2cccnn2)C1)NCc1ccccn1` (stereo not drawn), 33.12%.
Turning to `COCCOC(=O)N1C[C@@H]2CC[C@H]1CN(C1Cc3ccccc3C1)C2`, the INHIBITION is reported as -31.79%.
The figure for `Cc1cc(C(=O)N2CCOC[C@H](Oc3cccnc3)C2)c(C(F)(F)F)o1` is 19.42%.
For `COC1CCN(C(=O)Cn2ncc(N3CCCCC3)cc2=O)C1` (stereo not drawn) the value was 11.69%.
The figure for `CC(NC(=O)NCCN1CCCC1)c1nncn1C` (stereo not drawn) is 21.83%; for `CC1CN(CCC(=O)NCCc2cccnc2)Cc2ccccc2O1` (stereo not drawn) it is 52.3%.
Consider `CO[C@H]1CCN(Cc2cccs2)[C@@H]2CN(Cc3ccncc3)C[C@H]12`, for which the INHIBITION is listed as -4.92%.
Consider `CSCCC(NC(N)=O)C(=O)NCc1cnn(-c2ccccc2)c1` (stereo not drawn), for which the INHIBITION is given as -12.03%.
The figure for `O=C(NCc1cnn2cccnc12)C1CC2(CCNCC2)CN1` (stereo not drawn) is -1.33%.
The figure for `CN(C)C(=O)Cc1ccc(NC(=O)c2cn(C)nn2)cc1` is 29.87%; for `CC(C)c1nc(CS(=O)(=O)Cc2noc(C3CC3)n2)cs1` it is 53.12%; for `COc1ccc(N(C)C(=O)C2CN(C)CCO2)cc1Cl` (stereo not drawn) it is -18.04%.
The figure for `Cc1c(C(C)NC2CCCC2)cnn1-c1ccc(F)cc1F` (stereo not drawn) is 12.43%.
For the compound `CCc1nc(CN(C)C2CCN(CCc3ccncc3)C2)no1` (stereo not drawn), the INHIBITION is on record as -11.16%.
For `COc1ccccc1-n1nc(C(C)C)nc1Cc1nnc(N)s1` the value was 49.32%; for `Cn1nc(Cn2cccn2)c2c1CN(Cc1ccsc1)C2`, 15.9%; for `Cc1cc(CN2CCc3nc(N4CCOCC4)nc(O)c3CC2)c(C)s1`, 22.84%.
The figure for `Fc1cccc(Cl)c1CN1CCC(c2n[nH]c3ncccc23)CC1` is 53.65%; for `Cc1nc2ncc3c(=O)n(C)ccc3n2n1` it is -42.16%; for `CNc1nc(C(=O)N2CCCn3nc(C(=O)N4CCCC4)cc3C2)cs1` it is -38.39%.
The figure for `CN(Cc1ccccn1)C1CC2(CCN(Cc3ccccn3)CC2)C1` is 34.48%.
For `NC(=O)c1cccc2nc([C@H]3CCN(Cc4ccccn4)C3)[nH]c12`, the INHIBITION is reported as 50.72%.
The figure for `N#Cc1cccc(C(=O)N2CCCC(O)(CO)CC2)c1` (stereo not drawn) is 16.82%.
Regarding `O=C(NC1CCCC1)c1ccc(C2CCCNC2)nc1` (stereo not drawn), the INHIBITION is 12%.
The figure for `O=C(c1cccc(-n2cccn2)c1)N1CCOC(CCO)C1` (stereo not drawn) is 62.51%; for `Cc1nccc(C(=O)NC(CN2CCCC2=O)c2ccccc2)n1` (stereo not drawn) it is -45.82%.
